Bioassay records as filed in PubChem.
aSyn UTR act = Activators via SNCA 5'UTR binding, MLPCN | alpha-synuclein 5'UTR reporter, activators screen | activity score, % (tested at 7.5 µM), hits read low | 300,000 compounds, 7.1% hits | AID 1814, 2009; in the data active = activity score below about -60%
Hits are given with their value. Not all results are given here.

How did COC(=O)c1ccc(NC(=O)c2ccc(C)cc2)o1 do in these assays?
aSyn UTR act: -74.8

How did O=C(NCC1CCCCC1)c1ccc(F)cc1Cl do in these assays?
aSyn UTR act: -124.5

How did CC(=O)Nc1ccc(NC(=S)NC(=O)/C=C/c2ccc(Cl)cc2)cc1 do in these assays?
aSyn UTR act: -75

Results for Cc1ccc(OCC(=O)Nc2ccc(F)cc2)c([N+](=O)[O-])n1 ?
aSyn UTR act: -167

Results for Cc1nn(C)cc1CNC(=O)Nc1ccc(Cl)c(Cl)c1 ?
aSyn UTR act: -145.4

Results for CN(C(=O)c1ccc(OC2CCN(CCc3ccccc3)CC2)cc1)C1CCCCC1 ?
aSyn UTR act: -125

Results for O=C(Nc1cccc2nsnc12)c1cccs1 ?
aSyn UTR act: -143.2

Results for O=C(Nc1cnn(Cc2ccc(F)cc2)c1)c1noc2c1CCCC2 ?
aSyn UTR act: -105

What do the screens show for `O=C1c2cccc3cccc(c23)C(=O)N1CCc1ccccc1`?
aSyn UTR act: -246

How did Cc1noc(C)c1COc1ccc(CC(=O)NCc2ccccc2)cc1 do in these assays?
aSyn UTR act: inactive

How did Cn1cc(C(=O)C(=O)NC2CCCCC2)c2ccccc21 do in these assays?
aSyn UTR act: -68

How did COc1ccc(C2CC2/C(=N/O)c2ccccn2)cc1 (configuration not stated) do in these assays?
aSyn UTR act: -86

How did CC(C)(C)C(=O)Nc1ccc(-c2cc3cc(Cl)ccc3o2)cc1 do in these assays?
aSyn UTR act: -124.2

How did COc1ccccc1NC(=S)N/N=C/c1cccc(C)c1 do in these assays?
aSyn UTR act: -66

What do the screens show for `Clc1ccc2nc(COc3ccccc3)[nH]c2c1`?
aSyn UTR act: -151

How did O=[N+]([O-])c1ccc(-c2nc(C(Cl)Cl)c3ccccc3n2)cc1 do in these assays?
aSyn UTR act: inactive

What do the screens show for `COc1ccc(C(=O)/C=C/Nc2cccc(O)c2)cc1`?
aSyn UTR act: -93.8

What do the screens show for `COC(=O)C1CCN(C(=O)CCCOc2ccccc2)CC1`?
aSyn UTR act: -83

Results for COc1ccc2c(c1)CC/C(=C\Nc1ccc3c(c1)OCO3)C2=O ?
aSyn UTR act: -197

What do the screens show for `Cc1ccc2c(c1)C(=O)C(=O)N2CCCOc1ccccc1C`?
aSyn UTR act: -110

How did CCC1CCCCN1CCCNC(=O)Cn1c2ccccc2c2nc(=O)cc(C)n21 (configuration not stated) do in these assays?
aSyn UTR act: -139

What do the screens show for `CCC(C)NC(=O)CCC(=O)Nc1ccc2nc(N3CCOCC3)cc(C)c2c1` (configuration not stated)?
aSyn UTR act: -86

How did N#Cc1ccc(C(=O)NC2=NCCS2)cc1 do in these assays?
aSyn UTR act: -141

How did CSc1ccc(-c2sc(Nc3ccccc3)n[n+]2-c2ccccc2)cc1 do in these assays?
aSyn UTR act: -98

How did CC(=O)Oc1ccc(Cl)cc1/C=C/c1cc(OC(C)=O)c2ccccc2n1 do in these assays?
aSyn UTR act: -137.7

How did CC1CCN(C(=O)C2CC(c3ccc(F)cc3)=NO2)CC1 (configuration not stated) do in these assays?
aSyn UTR act: -88

Results for O=C(COc1ccccc1[N+](=O)[O-])N/N=C/C=C/c1ccco1 ?
aSyn UTR act: -73

How did O=C(NC(=S)NNC(=O)c1cnccn1)c1ccc(F)cc1 do in these assays?
aSyn UTR act: inactive

How did COc1cccc(N2CCN(c3ncnc4c3[nH]c3ccccc34)CC2C)c1 (configuration not stated) do in these assays?
aSyn UTR act: -73

How did CC1(C)SC(=S)N(NC(=O)Nc2cccc3ccccc23)C1N(O)C(=O)Nc1ccccc1 (configuration not stated) do in these assays?
aSyn UTR act: -88.3

How did COc1ccc(-c2csc(N3CCSCC3)n2)cc1 do in these assays?
aSyn UTR act: -224.7

What do the screens show for `COc1cccc(NC(=O)c2cnsn2)c1`?
aSyn UTR act: -97

How did C/C(=N/NC(=O)c1ccc2c(c1)OCO2)c1cccc([N+](=O)[O-])c1 do in these assays?
aSyn UTR act: -133

What do the screens show for `O=C(c1cnn(-c2ccccc2)c1)c1cc(F)ccc1O`?
aSyn UTR act: -163

Results for O=C(N/N=C/c1cn(-c2ccccc2)nc1-c1ccc2c(c1)OCCO2)c1ccncc1 ?
aSyn UTR act: -99

Results for CCN(C(=O)CN1C(=O)S/C(=C\C=C\c2ccccc2)C1=O)C1CCS(=O)(=O)C1 (configuration not stated) ?
aSyn UTR act: -117.6

How did COc1ccc(C(=O)Nc2nnc(SCC(=O)NC3CCCC3)s2)c(OC)c1 do in these assays?
aSyn UTR act: inactive

Results for CCOc1ccc(OCc2ccc(C(=O)NCc3ccncc3)o2)cc1 ?
aSyn UTR act: -67

What do the screens show for `CCOc1ccc(N=C/C=C/c2ccccc2)c(O)c1`?
aSyn UTR act: -67

How did O=C(COC(=O)c1cccnc1Cl)Nc1nc(-c2ccccc2)cs1 do in these assays?
aSyn UTR act: -63

Results for COc1cc(/C=C(\C#N)c2nc3ccccc3[nH]2)ccc1Oc1ccc([N+](=O)[O-])cn1 ?
aSyn UTR act: -104

How did Cc1ccc(/C=N/Nc2nncc(-c3ccccc3)n2)o1 do in these assays?
aSyn UTR act: -99

How did CN(C)c1ccc(P(=O)(Nc2ccc([N+](=O)[O-])cc2)N2CCOCC2)c(NC(=O)c2cccs2)c1 (configuration not stated) do in these assays?
aSyn UTR act: -66

Results for O=S(=O)(Nc1nc2ccccc2nc1N1CCc2ccccc2C1)c1ccc(Cl)cc1 ?
aSyn UTR act: inactive

Results for CCn1c(C)nc2cc(C(=O)NNC(=S)Nc3ccccc3Cl)ccc21 ?
aSyn UTR act: -110

How did CCSc1nnc(-c2ccccc2N)c(=O)[nH]1 do in these assays?
aSyn UTR act: -67

What do the screens show for `CCS(=O)(=O)c1ncc(Cl)c(C(=O)Nc2ccc(S(=O)(=O)N3CCC(C)CC3)cc2)n1`?
aSyn UTR act: inactive

What do the screens show for `COCCCn1c(C(=O)N2CC(C)OC(C)C2)cc2c(=O)n3cccc(C)c3nc21` (configuration not stated)?
aSyn UTR act: -71

How did COc1cc2c(cc1NC(=S)Nc1cccc(C)c1)oc1ccccc12 do in these assays?
aSyn UTR act: -124

How did CC(C)c1ccccc1-n1c(SCC(=O)c2ccc3c(c2)NC(=O)CO3)nc2ccccc2c1=O do in these assays?
aSyn UTR act: inactive

How did Cc1ccc(-c2cc(C(=O)N/N=C/c3c[nH]c4ccccc34)[nH]n2)cc1 do in these assays?
aSyn UTR act: inactive

What do the screens show for `N/C(=N\OC(=O)COc1ccc(Cl)cc1Br)c1cccnc1`?
aSyn UTR act: -157.1

What do the screens show for `COc1ccc(OC)c(/C=N\Nc2nccs2)c1`?
aSyn UTR act: -65.1

What do the screens show for `O=C(N/N=C\c1cc(Br)ccc1O)c1ccc(S(=O)(=O)N2CCCCC2)cc1`?
aSyn UTR act: inactive

What do the screens show for `CCOC(=O)c1c(C)c(C(=O)Nc2ccc(N(C)C)cc2)c(C)n1CC`?
aSyn UTR act: -82

How did S=C(Nc1ccc2[nH]ccc2c1)NC1CCCCC1 do in these assays?
aSyn UTR act: -105

What do the screens show for `CCCCc1ccc(NC(=O)C2CCCC2)cc1`?
aSyn UTR act: -68.6

How did CCOC(=O)c1cc2c(nc1NC(=S)NCc1ccccc1)CCCC2 do in these assays?
aSyn UTR act: -107

What do the screens show for `CCOC(=O)c1cnc(SCCc2ccccc2)nc1N`?
aSyn UTR act: -102.2

What do the screens show for `Clc1ccc(OCCSc2ncccn2)cc1`?
aSyn UTR act: -160

What do the screens show for `CCCCN1C(=O)C(=O)N(c2ccccc2)C1=S`?
aSyn UTR act: -135

What do the screens show for `O=C(Nc1ccc(NC(=O)c2cccs2)cn1)c1ccccc1`?
aSyn UTR act: -134.1

Results for COc1cc(OC)cc(C(=O)Nc2ccc(NC(=O)c3ccco3)c(C)c2)c1 ?
aSyn UTR act: -123.5

Results for O=C(NNC(=S)Nc1ccccc1)c1cccs1 ?
aSyn UTR act: -231

What do the screens show for `CCOc1ccc(/C=C(/NC(=O)c2ccc(Cl)cc2)C(=O)O)cc1OCC`?
aSyn UTR act: -86.2

What do the screens show for `COc1cnn(-c2ccc(Br)cc2)c(=O)c1SCc1ccccc1`?
aSyn UTR act: -71

Results for Cc1ccc(N=C2c3ccccc3C(=O)C2[N+](=O)[O-])cc1C (configuration not stated) ?
aSyn UTR act: -109.7
